Test results published in PubChem BioAssay (NCI).
About 83,000 compounds went through this panel and 20% of them were active in at least one assay; those are over-represented in the sample as a whole.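 The test compound was applied at a single concentration to cells in 96-well plates for 48 hours, and percent growth was recorded.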 Values without a mark were called inactive. The source made the active and inactive calls.

System: IGROV1 ovarian
Assay: NCI-60 one-dose screen, 48 h (100 = growth as untreated, 0 = no growth, -100 = all killed)
Details: 10 µM unless noted
Protocol: Growth inhibition of the IGROV1 human tumor cell line is measured as a screen for anti-cancer activity. Cells are grown in 96 well plates and exposed to the test compound for 48 hours. Compounds are tested at a single concentration, which is 10^-5 M for most compounds. The reported endpoint is percent growth (GI% or GIPRCNT), where numbers from 0 - 100% represent growth inhibition, and numbers from -100% - 0 represent cell death. For example, a value of 40 represents 60% growth inhibition. A value of 0 means no net growth occurred over the course of the experiment. A value of -40 indicates 40% of cells at the beginning of the experiment died by the end of the experiment. A value of -100 means all cells are dead at the end of the experiment.
NCI-60 Human Tumor Cell Lines Screen was performed using the standard one-dose NCI protocol, which is described in more detail at https://dtp.cancer.gov/discovery_development/nci-60/default.htm.
Compounds with GIPRCNT values below 10 were considered active. Activity score was based on GIPRCNT using the following formula: […]
Score is 0 for GIPRCNT values of 100 or above, 50 for GIPRCNT values of 0, and 100 for GIPRCNT values of -100.

With `Cc1cc[n+](CCCC[n+]2ccc(C)cc2)cc1` as the molecule, how does the growth read?
The growth was 99.7%.

Which growth does the source give for `CCc1cccc(C)c1NC(=O)c1sc2nc3c(cc2c1N)CCCCC3` here?
The growth was 46.5%.

For `NC(N)=N/N=C/c1ccc([N+](=O)[O-])cc1`, which growth is on record?
Its growth is 125%.

With `O=C(Nc1ccc(-n2ccc3c(NC(=O)c4ccccc4)nccc32)cc1)c1cccc(C(F)(F)F)c1` as the molecule, how does the growth read?
Its growth is 33.3%.

Which growth does the source give for `COc1cc(/C=C2/Oc3cc4occc4c(OC)c3C2=O)ccc1OCC(=O)Nc1ccncc1` here?
Its growth is 96.3%.

Which growth does the source give for `COc1ccc2c(c1)OC(N)=C(C#N)C2c1ccc(F)cc1` (stereo not given) here?
The growth was 53.1%.

How did the growth turn out when `O=C(Nc1ccc(-n2ccc3c(NC(=O)c4ccccc4)ncnc32)cc1)Nc1cccc(Cl)c1Cl` was run?
The growth was -3.19% (active).

For `CC(C)NCC(O)COc1ccc(CC(N)=O)cc1` (stereo not given), which growth is on record?
Its growth is 97.4%.

For `COc1cc(C(=O)C[n+]2ccccc2)ccc1OC(C)=O`, which growth is on record?
The growth was 107%.

For `O=C1C(Cl)=C(Nc2cccc3cc4ccccc4nc23)C(=O)c2ccccc21`, which growth is on record?
Its growth is 37.2%.

For `CCOC(=O)c1noc2c1CCc1cn(Cc3cc(OC)cc(OC)c3)cc1-2`, which growth is on record?
Its growth is 110%.

Which growth does the source give for `COc1ccc(-c2nn(-c3ccc(NC(=O)Nc4cc(C(F)(F)F)cc(C(F)(F)F)c4)cc3)cc2-c2ccncc2)cc1Cl` here?
The growth was 26.3%.

Which growth does the source give for `Nc1n[nH]c2cccc(C#Cc3cccc(NC(=O)c4cccc(C(F)(F)F)c4)c3)c12` here?
The growth was -7.33% (active).

How did the growth turn out when `C[C@]12CC[C@@H]3c4ccc(O)c(N)c4CC[C@H]3[C@@H]1CC[C@@H]2O` was run?
The growth was 136%.

How did the growth turn out when `Cc1nssc1=S` was run?
Its growth is -13.5% (active).

How did the growth turn out when `COc1ccc2c(c1)O/C(=C/c1ccc(OCC(=O)Nc3ccc(S(N)(=O)=O)cc3)cc1)C2=O` was run?
Its growth is 111%.

`Cc1ccc[n+](CC(=O)c2cccc3ccccc23)c1` was tested. Which growth did it give?
Its growth is 96%.

Which growth does the source give for `NCC(=O)NS(=O)(=O)OC[C@H]1O[C@@H](n2cnc3c(N)ncnc32)[C@H](O)[C@@H]1O` here?
The growth was 11.7%.

With `Cc1cc2c(cc1C)N(C(=O)CCl)CCN2C(=O)CCl` as the molecule, how does the growth read?
Its growth is -61.8% (active).

`COc1ccccc1NC(=O)COc1ccc(/C=C2/Oc3cc4occc4c(OC)c3C2=O)cc1OC` was tested. Which growth did it give?
Its growth is 122%.

With `CC(Cl)(CCl)CS(=O)(=O)c1ccc(Cl)cc1` (stereo not given) as the molecule, how does the growth read?
The growth was 115%.

How did the growth turn out when `Cc1ccc(/C=C2/C(=O)Nc3cc(Cl)c(-c4csc(N)n4)cc32)cc1` was run?
The growth was 59.7%.

With `CCc1c(C)c2cc3c(c(C)c2oc1=O)OCC(=O)N3` as the molecule, how does the growth read?
The growth was 51.7%.

With `c1ccc(OCC[P+](c2ccccc2)(c2ccccc2)c2ccccc2)cc1` as the molecule, how does the growth read?
The growth was 8.06% (active).

How did the growth turn out when `CC(C)CNCC(=O)Nc1ccc(Cc2ccc(NC(=O)CNCC(C)C)cc2)cc1` was run?
The growth was 47.2%.

How did the growth turn out when `CC(=O)N[C@@H](CNC(=O)c1cc(NC(=O)c2cc(NC(=O)c3cc(NC(=O)c4nccn4C)cn3C)cn2C)cn1C)CC(=O)Nc1cn(C)c(C(=O)Nc2cc(C(=O)Nc3cc(C(=O)Nc4cc(C(=O)NCCCN(C)CCCNC(=O)c5cccc(C(=O)O)c5)n(C)c4)n(C)c3)n(C)c2)n1` was run?
The growth was 113%.

How did the growth turn out when `Cc1cc(SCc2ccc(Cl)cc2Cl)nc(SCc2ccc(Cl)cc2Cl)n1` was run?
Its growth is 99.5%.

How did the growth turn out when `O=C(C[n+]1ccccc1Cl)c1ccc2c(c1)CCCC2` was run?
Its growth is 107%.

`CCc1c(C)c2cc(-n3c(-c4ccc(OC)cc4)csc3=N)c(O)c(C)c2oc1=O` was tested. Which growth did it give?
Its growth is 25.1%.

With `c1ccc(CNCCN(CCNCc2ccccn2)Cc2ccc3ccccc3c2)nc1` as the molecule, how does the growth read?
The growth was 7.31% (active).

With `CCOc1ccccc1C(=O)N1CCN(c2cc(Cl)cc(Cl)c2)CC1` as the molecule, how does the growth read?
Its growth is 13.8%.

For `S=c1ssnc1-c1ccccn1`, which growth is on record?
Its growth is 15.2%.

With `CN1CCN(CC(O)COc2c(Br)c(Br)c(Br)c3c2OC(C)(C)C3)CC1` (stereo not given) as the molecule, how does the growth read?
The growth was -66.9% (active).

For `CC(C)(c1ccc(OCC(O)CNCc2ccco2)cc1)c1ccc(OCC(O)CNCc2ccco2)cc1` (stereo not given), which growth is on record?
Its growth is 86.3%.

How did the growth turn out when `CN1CCN(Cn2nc(-c3cc(Cl)cc(Cl)c3Cl)n(/N=C/c3ccc(Cl)cc3)c2=S)CC1` was run?
The growth was 108%.

For `O=C1c2ccccc2C(=O)c2c(NCCN=Cc3c(O)ccc4ccccc34)cccc21`, which growth is on record?
Its growth is 65.5%.

With `COc1cccc(-c2nc3sccn3c2-c2ccnc(NCCNC(=O)Nc3cccc(C(F)(F)F)c3)n2)c1` as the molecule, how does the growth read?
The growth was 50.9%.

With `CCNc1cc(S(=O)(=O)O)ccc1C` as the molecule, how does the growth read?
The growth was 106%.

Which growth does the source give for `CC1(C)Cc2c(Br)c(Br)c(Br)c(OCC(O)CN3CCN(c4ccccn4)CC3)c2O1` (stereo not given) here?
The growth was -11.7% (active).

How did the growth turn out when `O=S(=O)(O)c1ccc(F)cc1` was run?
The growth was 98.8%.
